Records with an inconclusive call do not appear. A number with no mark means an inactive call. Calls follow the shape of the dose curve; as a rule, active = well fitted inhibition curve with a large enough effect; inconclusive = small, poorly fitted or top-dose-only effect; inactive = flat fitted curve, though single readings scatter.

This assay deals with Luciferin 4-monooxygenase (Photinus pyralis) (UniProt P08659). In words: qHTS screen for small molecules that inhibit ELG1-dependent DNA repair: SAR in Biochemical Luciferin Assay. The following applies: purified firefly luciferase, luciferin luminescence counter-screen; series mostly up to 57.5 µM; activity change, negative = inhibition: at the top concentration. An excerpt: Cancer cells divide rapidly compared to normal cells in the body. During cell division, cancer cells need to duplicate their genome by DNA replication. The failure of genome duplication leads to cancer cells' death. Therefore, inhibitors of DNA replication could specifically kill cancer cells. Based on this concept, many chemotherapeutic agents were developed and have been used to treat cancer patients. However, there are a limited number of agents available in the clinical setting, and some of those that do exist have low efficacy and severe side effects. Therefore, if we can find the compounds that effectively block DNA replication either by directly damaging DNA or by inhibiting other cellular mechanisms, the options for cancer treatment will be broadened. With this in mind, we developed a quantitative high-throughput ELG1-luciferase reporter gene assay. Small molecules that specifically block ELG1 function in response to DNA damage can be identified by monitoring the suppression of luciferase activity. Since ELG1 defines a pathway for repairing DNA damage, agents blocking ELG1 function can be used to sensitize cancer cells to chemotherapeutic agents whose mechanism of action involves the induction of DNA damage. This counter assay is a luciferase assay, that following treatment with putative ELG1 antagonists, aims to eliminate luciferase enhancers/inhibitors. NIH Molecular Libraries Probe Production Network [MLPCN] NIH Chemical Genomics Center [NCGC] MLPCN Grant: R03 MH092164 Assay Provider: Kyungjae Myung, NHGRI, NIH
3 uL of substrate reagent will be pipetted into each well in 1536-well white, solid-bottom plates using a FRD dispenser, followed by addition of 23 nL of DMSO or compounds by pintool. After compound addition, 1 µL of luciferase will be added into the wells. The plates will be read in a ViewLux CCD-based plate reader.
Turning to `COc1cc2c(cc1OC)C1C(=O)c3c(cc4c(c3O)C=CC(C)(C)O4)OC1CO2` (centres undefined), the “activity change, negative = inhibition” value was -21.9%.

On to `COc1cc2c(cc1OC)[C@@H]1C(=O)c3ccc4c(c3OC1CO2)CC(C(C)C)O4` (some centres undefined), for which the “activity change, negative = inhibition” value is -6.85%.

For `CN[C@@H]1C[C@@]2(C)O[C@@H]([C@@H]1OC)n1c3ccccc3c3c4c(c5c6ccccc6n2c5c31)C(=O)NC4`, the “activity change, negative = inhibition” value was 3.86%.

As for `CO/C1=C\C(C)=C\[C@@H](C)[C@@H](O)[C@H](C)C/C(C)=C/C=C/[C@H](OC)[C@H]([C@@H](C)[C@@H](O)[C@H](C)[C@H]2C[C@@H](O)[C@H](C)[C@@H](C(C)C)O2)OC1=O`, the “activity change, negative = inhibition” value is 1.32%.

`C[C@@H]1C[C@H]2CC[C@H](O2)[C@H](C)C(=O)O[C@@H](C)C[C@@H]2CC[C@@H](O2)[C@@H](C)C(=O)O[C@H](C)C[C@H]2CC[C@H](O2)[C@H](C)C(=O)O[C@@H](C)C[C@@H]2CC[C@@H](O2)[C@@H](C)C(=O)O1`: the “activity change, negative = inhibition” value is -15.6%.

Consider `CCCCCCCCCCCCCC(=O)O[C@@H]1[C@@H](C)[C@@]2(O)[C@H](C=C(CO)C[C@]3(O)C(=O)C(C)=C[C@@H]23)[C@@H]2C(C)(C)C12OC(C)=O` (some centres undefined), for which the “activity change, negative = inhibition” value is -22.1%.

Take `COC[C@H]([C@@H](O)[C@@H](O)C(=O)NCC[C@@H](C)c1nc(/C=C/C[C@H]2OC3(C[C@H](O)[C@H]2C)OC([C@@H](C[C@@H](O)[C@@H](C)[C@@H](O)[C@@H](C)/C=C(C)/C(C)=C/C=C/C(C)=C\C#N)OC)[C@@H](OP(=O)(O)O)C3(C)C)co1)N(C)C` (some centres undefined): the “activity change, negative = inhibition” value is 3.95%.

`C[C@@H]1C[C@@H]2[C@H]([C@H]3C=C(COC(=O)c4ccccc4)[C@@H](O)[C@]4(O)[C@@H](O)C(OC(=O)c5ccccc5)=C[C@@]14C3=O)C2(C)C`: the “activity change, negative = inhibition” value is -2.41%.

Turning to `CCCCCC1C(=O)O[C@H](C)[C@@H](NC(=O)c2cccc(NC=O)c2O)C(=O)OC(C)C1OC(=O)CC(C)C` (some centres undefined), the “activity change, negative = inhibition” value is 0.76%.

For the origin of these results see PubChem BioAssay AID686933 (National Center for Advancing Translational Sciences (NCATS), 2013).
